Measurements published in the supplement of paper PMC10477191.
± gives the standard deviation of the averaged measurements.

System: Drosophila ezoana antennal basiconic sensillum ab5
Experiment: odor-evoked OSN spike response (post minus pre-stimulus); higher = stronger neuronal excitation
Details: odor dilution: 10^-4
Description: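 Single sensillum recordings from antennal basiconic sensilla of D. ezoana. A 500 ms pulse of odorant (10^-4 in mineral oil or DMSO) was delivered; the response is the change in action potential frequency between the 1 s pre- and post-stimulus windows (spikes/s).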

SMILES	odor-evoked OSN spike response [spikes/s]
CC(=O)OC/C=C(\C)CCC=C(C)C [geranyl acetate]	112 ± 41
CC(=O)c1ccccc1 [Acetophenone]	77.7 ± 24
COc1cccc(OC)c1O [Phenol, 2,6-dimethoxy- (powder)]	86.2 ± 29
